Laboratory results published in PubChem BioAssay (NCATS).
Results filed as inconclusive are left out. A number with no mark means an inactive call. Calls of active or inactive are those of the source. Unless noted, calls come from the whole dose curve; as a rule, active = well fitted inhibition curve with a large enough effect; inconclusive = small, poorly fitted or top-dose-only effect; inactive = flat fitted curve, though single readings scatter.

system: not listed separately; experiment: Confirmatory qHTS for VERO E6 Cytotoxicity Assay: Counterscreen for SARS-CoV-2 CPE Assay (AID 1508605; calls by dose curve; note: nearly all actives have a fitted effect of over 60% in size; note: potency is the fitted concentration of half-maximal effect; for activity change, negative = cytotoxic: % is set by controls: 0 for no effect and ±100 for the full control effect); conditions: cell viability luminescence; series mostly up to 20 µM; activity change, negative = cytotoxic: at the top concentration

Going from `COc1c(C)cnc(Cn2cnc3c(Cl)nc(N)nc32)c1C` to `CN(C)c1ccc(C2Nc3ccc4ccccc4c3C3=C2C(=O)CC(C)(C)C3)cc1Br` (stereo not given), the “activity change, negative = cytotoxic” value rises from -24.7% to -9.02%.

Going from `CCCCCCCc1ccc(CCc2cccc(O)c2C(=O)O)cc1` to `COc1cccc2c1CCCC2CCCN1CCN(C2CCCCC2)CC1` (stereo not given), the “activity change, negative = cytotoxic” value rises from -23.4% to -20.2%.

With `CCN(CC)CCCCNc1nc2cc(Cl)c(Cl)cc2nc1-c1ccc(-c2cccs2)s1` the Potency was 10 µM (active).
With `Nc1ccc(C(=O)c2cc3c(ccc4ccccc43)[nH]2)cc1` the Potency was 14.1 µM (active).
With `O=C(c1ccc(Nc2nccc(-c3cc4ccccc4s3)n2)cc1)N1CCC(N2CCCC2)CC1` the Potency was 10 µM (active).

system: not listed separately; experiment: Confirmatory qHTS for activators (rescue) of SARS-CoV-2 Cytopathic Effect (CPE) (AID 1508606; calls by dose curve; note: nearly all actives have a fitted effect of over 70% in size; note: potency is the fitted concentration of half-maximal effect; for CPE rescue (activation): 0% is about no effect); conditions: Vero E6 SARS-CoV-2 CPE rescue, viability luminescence; series mostly up to 20 µM; CPE rescue (activation): at the top concentration

For `S=C(NCc1ccc2c(c1)OCO2)N1CCN(c2ncnc3c2oc2ccccc23)CC1`, the Potency was 3.55 µM (active).
With `COc1cccc2c1CCCC2CCCN1CCN(C2CCCCC2)CC1` (stereo not given) the Potency was 11.2 µM (active).
For `O=C(c1ccc(Nc2nccc(-c3cc4ccccc4s3)n2)cc1)N1CCC(N2CCCC2)CC1`, the Potency was 3.55 µM (active).

With `CN(C)c1ccc(C2Nc3ccc4ccccc4c3C3=C2C(=O)CC(C)(C)C3)cc1Br` (stereo not given) the “CPE rescue (activation)” value was -0.826%.

biological target: Calcium and integrin-binding protein 1 (Homo sapiens) (UniProt Q99828); experiment: Primary qHTS for Identification of Calcium Integrin Binding Protein 1 (CIB1) Competitor (AID 1508620); conditions: CIB1-GST / FITC-alphaIIb peptide fluorescence polarization; series mostly up to 57.7 µM; activity change, negative = inhibition: at the top concentration;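 note: GST tagged CIB1 binding a fluorescein labelled alphaIIb integrin peptide tracer; top concentration of the series differs between compounds; % is set by controls: 0 for no effect and ±100 for the full control effect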
Sequence (Q99828 whole entry, looked up): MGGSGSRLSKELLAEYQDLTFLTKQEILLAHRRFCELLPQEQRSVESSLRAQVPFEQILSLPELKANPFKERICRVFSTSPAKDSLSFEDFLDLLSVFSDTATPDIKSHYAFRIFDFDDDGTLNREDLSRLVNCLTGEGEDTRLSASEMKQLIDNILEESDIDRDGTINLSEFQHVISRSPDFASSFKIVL
How it was run: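 Fluorescence polarization competition: GST-tagged CIB1 (1 uM final) preincubated with compound 15 min at room temperature, then FITC-labelled alphaIIb peptide (100 nM final) added. After 15 min at room temperature, polarization read at Ex 480/Em 540.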

First: CC(=O)OCC1=C(C(=O)O)N2C(=O)[C@@H](N)[C@@H]2SC1
Second: COCC1(CO)C(=O)C2CCN1CC2 (stereo not given)
The “activity change, negative = inhibition” value of the first is lower: -2.32% for the first, 0.394% for the second.

First: O=S(=O)(CC1CS1)c1ccc(Oc2ccccc2)cc1 (stereo not given)
Second: O=C(Nc1ccncc1)C(=O)c1cn(Cc2ccc(Cl)cc2)c2ccccc12
The “activity change, negative = inhibition” value of the first is lower: -6.2% for the first, 2.97% for the second.

Going from `C[C@@H]1CC[C@H]2[C@@H](C)C(=O)O[C@@H]3O[C@@]4(C)CC[C@H]1[C@]32OO4` to `C=CCON=C(C[C@H]1O[C@@H]2O[C@]3(C)CC[C@@H]4[C@H](C)CC[C@@H]([C@H]1C)[C@@]24OO3)[C@H]1O[C@@H]2O[C@]3(C)CC[C@H]4[C@H](C)CC[C@@H]([C@@H]1C)[C@@]24OO3`, the “activity change, negative = inhibition” value falls from -0.496% to -3.06%.

First: Cc1nc(-c2ccc(-c3ccc(C(=O)N4CCc5cc6c(cc54)C4(CCN(C)CC4)CO6)cc3)c(C)c2)no1
Second: COc1ccc(C(=O)c2c(C)n(CCN3CCOCC3)c3cc(I)ccc23)cc1
The “activity change, negative = inhibition” value of the first is higher: -5.07% for the first, -14% for the second.

First: COc1cc([C@@H]2c3cc4c(cc3[C@@H](O)C3COC(=O)C32)OCO4)cc(OC)c1O (stereo not given in full)
Second: COc1ccc2c(c1)CN(C)CC2c1ccc(Cl)c(Cl)c1 (stereo not given)
The “activity change, negative = inhibition” value of the first is lower: -4.83% for the first, -2.6% for the second.

First: CC[C@H]1C=CC=CC[C@@H](C)[C@H](O)[C@@](C)(O)C(=O)[C@@H](C)[C@H](O)[C@@H](C)C(=O)[C@@H](C)[C@H](O)[C@@H](C)C=CC(=O)O[C@@H]2[C@@H](C)[C@H](CC1)O[C@]1(CC[C@H](C)[C@H](C[C@@H](C)O)O1)[C@H]2C
Second: CC[C@@H]1[C@@H](C)O[C@@](O)([C@@H](C)[C@H](O)[C@H](C)[C@H]2OC(=O)C=CC=C[C@@H](C)[C@@H]([C@@H](C)[C@@H](O)[C@H](C)[C@@]3(O)C[C@H](O[C@H]4C[C@H](O)[C@H](O)[C@H](C)O4)[C@H](CC)[C@@H](C)O3)OC(=O)C=CC=C[C@@H]2C)C[C@H]1O[C@H]1C[C@H](O)[C@H](O)[C@H](C)O1
The “activity change, negative = inhibition” value of the first is lower: -3.43% for the first, 1.2% for the second.

Going from `CO[C@H]1CCC(O[C@H]2C[C@H]([C@]3(C)CC[C@]4(C[C@H](O)[C@@H](C)[C@@H]([C@@H](C)C=C(C)C(=O)[C@H](C)C[C@H](C)C(=O)O)O4)O3)O[C@]3(O[C@@H]([C@H]4O[C@@](O)(CO)[C@H](C)C[C@H]4C)C[C@H]3C)[C@H]2C)O[C@H]1C` (stereo not given in full) to `C[C@@H]1[C@H](O)[C@@H](C)C=CC=CCCC=CC=CC=CC=C[C@H](O[C@H]2O[C@@H](C)[C@H](O)[C@@H](N)[C@@H]2O)CC2O[C@](O)(C[C@@H](O)[C@H](O)CC[C@@H](O)C[C@@H](O)C[C@@H](O)CC(=O)O[C@H]1C)C[C@H](O)[C@H]2C(=O)O`, the “activity change, negative = inhibition” value rises from -2.84% to 3.67%.

First: C1=C2CCCN[C@H]2[C@@H]2C[C@H]1[C@@H]1CCCCN1C2
Second: C[C@]12CC[C@H]3[C@@H](CCC4=CC(=O)CC[C@@]43C)[C@H]1CC[C@H]2O
The “activity change, negative = inhibition” value of the first is lower: -2.32% for the first, -1.48% for the second.

Compared with `C[C@@H]1O[C@@H](O[C@@H]2C=C3CC[C@@H]4[C@@H](CC[C@]5(C)[C@H](c6ccc(=O)oc6)CC[C@@]45O)[C@@]3(C)CC2)[C@H](O)[C@H](O)[C@H]1O`, `C[C@H]([C@H](O)CCC(C)(C)O)[C@H]1CC[C@@]2(O)C3=CC(=O)[C@@H]4C[C@@H](O)[C@@H](O)C[C@]4(C)[C@@H]3CC[C@]12C` is lower in “activity change, negative = inhibition” value: 0.817% for the first, -1.08% for the second.

Going from `CC(=O)O[C@@]12CO[C@H]1C[C@H](O)[C@@]1(C)C(=O)[C@H](O)C3=C(C)[C@@H](O)C[C@@](O)([C@@H](OC(=O)c4ccccc4)[C@@H]21)C3(C)C` to `COC[C@H]1OC(=O)c2coc3c2[C@@]1(C)C1=C(C3=O)[C@@H]2CC[C@H](O)[C@@]2(C)C[C@@H]1OC(C)=O`, the “activity change, negative = inhibition” value falls from -1.47% to -7.41%.

Going from `N=c1c2c(-c3ccccc3)c(-c3ccccc3)n(Cc3ccccc3)c2ncn1C1CCC(O)CC1` (stereo not given) to `N#C[C@H](O[C@@H]1O[C@H](CO[C@@H]2O[C@H](CO)[C@H](O)[C@H](O)[C@H]2O)[C@H](O)[C@H](O)[C@H]1O)c1ccccc1`, the “activity change, negative = inhibition” value falls from -0.828% to -8.06%.

Going from `CC(C)(C)c1cc(C=C(C#N)C#N)cc(Br)c1O` to `CC(O)=C(C#N)C(=O)Nc1cc(Br)ccc1Br`, the “activity change, negative = inhibition” value falls from 1.15% to -3.61%.

Compared with `C[C@@]12OC(=O)[C@]1([C@@H](O)[C@@H]1C=CCCC1)NC(=O)[C@H]2CCCl`, `C[C@]12CCC(=O)C(O)=C1CC[C@@H]1[C@H]3CCC(=O)[C@@]3(C)CC[C@@H]12` is lower in “activity change, negative = inhibition” value: -0.319% for the first, -2.91% for the second.

With `CCOC(=O)c1c(C(C#N)=CN)c2ccc(Cl)c(Cl)c2n1C` the “activity change, negative = inhibition” value was 0.471%.

In the case of `CCCN(CCC)c1c([N+](=O)[O-])cc(S(N)(=O)=O)cc1[N+](=O)[O-]`, the “activity change, negative = inhibition” value is reported as -9.5% [at 228 µM].

For `CC(=O)N(C)c1cccc(-c2ccnc3c(C(=O)c4cccs4)cnn23)c1`, the outcome was “inactive”.
